From ChEMBL document CHEMBL2218924, “A broad activity screen in support of a chemogenomic map for kinase signalling research and drug discovery” (Biochem J, 2013)

Legend:
[1] = biological target: T1, Ephrin type-B receptor 1 (Homo sapiens) (UniProt P54762); conditions: at 10 µM
T1 sequence (whole entry): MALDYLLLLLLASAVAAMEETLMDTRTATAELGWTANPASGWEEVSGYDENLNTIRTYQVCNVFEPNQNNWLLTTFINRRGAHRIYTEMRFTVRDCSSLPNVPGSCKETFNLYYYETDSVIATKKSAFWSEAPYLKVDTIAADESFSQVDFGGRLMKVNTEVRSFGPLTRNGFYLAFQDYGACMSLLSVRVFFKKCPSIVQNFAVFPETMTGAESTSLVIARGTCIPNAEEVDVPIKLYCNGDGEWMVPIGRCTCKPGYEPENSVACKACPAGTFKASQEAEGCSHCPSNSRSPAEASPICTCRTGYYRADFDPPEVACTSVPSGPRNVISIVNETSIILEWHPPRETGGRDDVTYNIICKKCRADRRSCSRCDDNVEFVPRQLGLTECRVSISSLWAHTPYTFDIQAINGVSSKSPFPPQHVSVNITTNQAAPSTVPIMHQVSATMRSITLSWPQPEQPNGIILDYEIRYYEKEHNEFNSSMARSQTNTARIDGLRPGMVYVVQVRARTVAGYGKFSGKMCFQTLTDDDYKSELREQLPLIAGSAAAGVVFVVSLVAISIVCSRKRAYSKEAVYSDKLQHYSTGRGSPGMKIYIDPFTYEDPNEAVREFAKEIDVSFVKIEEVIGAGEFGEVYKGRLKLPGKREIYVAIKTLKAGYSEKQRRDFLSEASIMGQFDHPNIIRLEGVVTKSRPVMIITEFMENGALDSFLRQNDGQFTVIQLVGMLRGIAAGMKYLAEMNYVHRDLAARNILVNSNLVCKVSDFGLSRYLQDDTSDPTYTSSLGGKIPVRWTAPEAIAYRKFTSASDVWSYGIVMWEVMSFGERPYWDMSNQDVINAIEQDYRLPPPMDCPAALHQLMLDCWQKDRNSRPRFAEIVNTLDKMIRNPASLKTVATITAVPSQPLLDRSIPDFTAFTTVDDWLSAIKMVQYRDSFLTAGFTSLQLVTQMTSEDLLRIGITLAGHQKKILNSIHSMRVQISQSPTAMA

[2] = biological target: T2, Ephrin type-B receptor 3 (Homo sapiens) (UniProt P54753); conditions: at 10 µM
T2 sequence (whole entry): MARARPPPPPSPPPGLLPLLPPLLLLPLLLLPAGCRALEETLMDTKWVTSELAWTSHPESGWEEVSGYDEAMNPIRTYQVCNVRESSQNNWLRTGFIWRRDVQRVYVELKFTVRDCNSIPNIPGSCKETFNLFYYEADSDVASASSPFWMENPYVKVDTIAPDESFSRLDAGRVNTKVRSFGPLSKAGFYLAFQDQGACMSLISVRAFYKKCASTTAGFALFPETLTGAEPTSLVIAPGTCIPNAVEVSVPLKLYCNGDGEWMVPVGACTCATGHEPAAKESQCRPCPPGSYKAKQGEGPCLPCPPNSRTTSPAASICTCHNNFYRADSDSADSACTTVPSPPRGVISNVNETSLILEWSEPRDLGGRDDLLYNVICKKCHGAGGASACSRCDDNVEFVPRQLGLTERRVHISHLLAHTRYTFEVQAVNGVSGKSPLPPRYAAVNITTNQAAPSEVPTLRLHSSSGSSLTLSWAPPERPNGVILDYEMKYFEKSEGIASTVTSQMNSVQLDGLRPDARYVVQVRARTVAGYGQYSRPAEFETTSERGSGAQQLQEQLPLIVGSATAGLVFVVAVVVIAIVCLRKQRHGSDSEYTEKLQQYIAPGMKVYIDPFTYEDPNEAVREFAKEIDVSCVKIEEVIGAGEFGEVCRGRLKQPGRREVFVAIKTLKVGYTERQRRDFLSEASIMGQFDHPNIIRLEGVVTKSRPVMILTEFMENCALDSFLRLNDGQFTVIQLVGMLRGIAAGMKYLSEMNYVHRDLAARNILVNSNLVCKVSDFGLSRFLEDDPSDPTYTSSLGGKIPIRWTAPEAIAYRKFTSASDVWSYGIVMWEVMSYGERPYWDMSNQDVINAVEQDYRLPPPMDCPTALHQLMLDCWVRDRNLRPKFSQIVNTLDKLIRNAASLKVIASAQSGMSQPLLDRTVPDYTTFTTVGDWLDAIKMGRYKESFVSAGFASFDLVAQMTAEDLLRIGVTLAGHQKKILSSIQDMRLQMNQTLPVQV

[3] = biological target: Receptor tyrosine-protein kinase erbB-4 (Homo sapiens) (UniProt Q15303); conditions: at 1 µM
[4] = biological target: Fibroblast growth factor receptor 1 (Homo sapiens) (UniProt P11362); conditions: at 1 µM
[5] = biological target: Fibroblast growth factor receptor 1 (Homo sapiens) (UniProt P11362); conditions: at 10 µM
[6] = biological target: Fibroblast growth factor receptor 3 (Homo sapiens) (UniProt P22607); conditions: at 10 µM
[7] = biological target: T3, Ephrin type-B receptor 2 (Homo sapiens) (UniProt P29323); conditions: at 1 µM
T3 sequence (whole entry): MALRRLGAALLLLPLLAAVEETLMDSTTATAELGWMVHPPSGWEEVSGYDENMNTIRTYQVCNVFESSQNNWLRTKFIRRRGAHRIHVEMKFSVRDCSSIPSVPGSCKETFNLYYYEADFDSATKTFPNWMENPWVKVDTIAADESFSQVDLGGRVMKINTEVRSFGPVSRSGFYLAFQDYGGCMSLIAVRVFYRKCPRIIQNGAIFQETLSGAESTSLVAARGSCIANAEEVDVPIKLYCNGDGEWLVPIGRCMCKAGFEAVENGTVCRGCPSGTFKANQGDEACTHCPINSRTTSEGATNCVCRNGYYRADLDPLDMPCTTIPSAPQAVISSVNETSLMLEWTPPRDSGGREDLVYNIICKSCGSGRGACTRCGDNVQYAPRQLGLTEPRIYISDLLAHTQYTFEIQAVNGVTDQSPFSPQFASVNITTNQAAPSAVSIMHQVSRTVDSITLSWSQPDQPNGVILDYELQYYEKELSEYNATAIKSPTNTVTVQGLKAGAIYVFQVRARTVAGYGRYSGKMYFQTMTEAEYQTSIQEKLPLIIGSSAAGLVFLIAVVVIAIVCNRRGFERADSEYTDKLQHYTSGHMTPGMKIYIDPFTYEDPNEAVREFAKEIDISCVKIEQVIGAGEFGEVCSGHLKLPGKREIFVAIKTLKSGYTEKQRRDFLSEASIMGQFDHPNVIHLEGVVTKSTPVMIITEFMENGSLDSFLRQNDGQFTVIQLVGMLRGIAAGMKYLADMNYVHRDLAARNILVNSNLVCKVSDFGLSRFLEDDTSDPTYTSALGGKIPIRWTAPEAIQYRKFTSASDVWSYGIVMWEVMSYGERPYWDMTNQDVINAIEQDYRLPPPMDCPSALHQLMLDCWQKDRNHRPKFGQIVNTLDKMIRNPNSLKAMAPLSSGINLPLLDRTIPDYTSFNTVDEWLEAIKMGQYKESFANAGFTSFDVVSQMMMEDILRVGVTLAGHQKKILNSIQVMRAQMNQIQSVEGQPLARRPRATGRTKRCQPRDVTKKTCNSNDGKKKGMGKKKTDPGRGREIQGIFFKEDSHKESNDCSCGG

[8] = biological target: T3, Ephrin type-B receptor 2 (Homo sapiens); conditions: at 10 µM
[9] = biological target: T2, Ephrin type-B receptor 3 (Homo sapiens); conditions: at 1 µM
[10] = biological target: T4, Ephrin type-B receptor 4 (Homo sapiens) (UniProt P54760); conditions: at 1 µM
T4 sequence (whole entry): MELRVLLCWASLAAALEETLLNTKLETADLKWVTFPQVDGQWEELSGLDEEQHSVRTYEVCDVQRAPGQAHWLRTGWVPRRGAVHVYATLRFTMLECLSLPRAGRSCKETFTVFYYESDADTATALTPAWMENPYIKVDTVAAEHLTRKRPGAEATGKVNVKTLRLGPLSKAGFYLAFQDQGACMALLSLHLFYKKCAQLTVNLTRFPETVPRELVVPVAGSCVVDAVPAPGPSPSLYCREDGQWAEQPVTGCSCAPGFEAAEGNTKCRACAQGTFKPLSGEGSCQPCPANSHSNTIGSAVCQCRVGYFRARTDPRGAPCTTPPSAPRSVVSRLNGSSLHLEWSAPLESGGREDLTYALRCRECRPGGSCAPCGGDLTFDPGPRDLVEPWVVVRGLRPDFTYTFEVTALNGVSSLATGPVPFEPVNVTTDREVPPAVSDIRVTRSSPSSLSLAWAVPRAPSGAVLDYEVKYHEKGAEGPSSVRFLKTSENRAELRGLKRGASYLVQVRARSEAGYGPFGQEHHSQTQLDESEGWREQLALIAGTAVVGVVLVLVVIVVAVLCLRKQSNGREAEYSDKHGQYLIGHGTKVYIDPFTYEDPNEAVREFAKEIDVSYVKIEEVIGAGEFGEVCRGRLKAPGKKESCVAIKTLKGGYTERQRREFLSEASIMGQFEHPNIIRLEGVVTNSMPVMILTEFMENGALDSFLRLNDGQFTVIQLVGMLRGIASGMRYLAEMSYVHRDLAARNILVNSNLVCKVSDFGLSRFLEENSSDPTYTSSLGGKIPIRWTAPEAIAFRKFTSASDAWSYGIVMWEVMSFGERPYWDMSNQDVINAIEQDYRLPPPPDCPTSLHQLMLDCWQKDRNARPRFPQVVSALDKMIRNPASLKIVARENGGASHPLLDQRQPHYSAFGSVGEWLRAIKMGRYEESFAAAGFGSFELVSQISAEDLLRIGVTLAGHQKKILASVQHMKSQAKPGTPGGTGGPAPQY

[11] = biological target: T4, Ephrin type-B receptor 4 (Homo sapiens); conditions: at 10 µM
[12] = biological target: Receptor tyrosine-protein kinase erbB-4 (Homo sapiens) (UniProt Q15303); conditions: at 10 µM
[13] = biological target: Focal adhesion kinase 1 (Homo sapiens) (UniProt Q05397); conditions: at 1 µM
[14] = biological target: Focal adhesion kinase 1 (Homo sapiens) (UniProt Q05397); conditions: at 10 µM
[15] = biological target: Fibroblast growth factor receptor 2 (Homo sapiens) (UniProt P21802); conditions: at 1 µM
[16] = biological target: Fibroblast growth factor receptor 3 (Homo sapiens) (UniProt P22607); conditions: at 1 µM
[17] = biological target: Fibroblast growth factor receptor 4 (Homo sapiens) (UniProt P22455); conditions: at 1 µM
[18] = biological target: Fibroblast growth factor receptor 4 (Homo sapiens) (UniProt P22455); conditions: at 10 µM
[19] = biological target: Tyrosine-protein kinase Fer (Homo sapiens) (UniProt P16591); conditions: at 1 µM
[20] = biological target: Fibroblast growth factor receptor 2 (Homo sapiens) (UniProt P21802); conditions: at 10 µM

Chain of Receptor tyrosine-protein kinase erbB-4 (Homo sapiens) (Q15303 whole entry): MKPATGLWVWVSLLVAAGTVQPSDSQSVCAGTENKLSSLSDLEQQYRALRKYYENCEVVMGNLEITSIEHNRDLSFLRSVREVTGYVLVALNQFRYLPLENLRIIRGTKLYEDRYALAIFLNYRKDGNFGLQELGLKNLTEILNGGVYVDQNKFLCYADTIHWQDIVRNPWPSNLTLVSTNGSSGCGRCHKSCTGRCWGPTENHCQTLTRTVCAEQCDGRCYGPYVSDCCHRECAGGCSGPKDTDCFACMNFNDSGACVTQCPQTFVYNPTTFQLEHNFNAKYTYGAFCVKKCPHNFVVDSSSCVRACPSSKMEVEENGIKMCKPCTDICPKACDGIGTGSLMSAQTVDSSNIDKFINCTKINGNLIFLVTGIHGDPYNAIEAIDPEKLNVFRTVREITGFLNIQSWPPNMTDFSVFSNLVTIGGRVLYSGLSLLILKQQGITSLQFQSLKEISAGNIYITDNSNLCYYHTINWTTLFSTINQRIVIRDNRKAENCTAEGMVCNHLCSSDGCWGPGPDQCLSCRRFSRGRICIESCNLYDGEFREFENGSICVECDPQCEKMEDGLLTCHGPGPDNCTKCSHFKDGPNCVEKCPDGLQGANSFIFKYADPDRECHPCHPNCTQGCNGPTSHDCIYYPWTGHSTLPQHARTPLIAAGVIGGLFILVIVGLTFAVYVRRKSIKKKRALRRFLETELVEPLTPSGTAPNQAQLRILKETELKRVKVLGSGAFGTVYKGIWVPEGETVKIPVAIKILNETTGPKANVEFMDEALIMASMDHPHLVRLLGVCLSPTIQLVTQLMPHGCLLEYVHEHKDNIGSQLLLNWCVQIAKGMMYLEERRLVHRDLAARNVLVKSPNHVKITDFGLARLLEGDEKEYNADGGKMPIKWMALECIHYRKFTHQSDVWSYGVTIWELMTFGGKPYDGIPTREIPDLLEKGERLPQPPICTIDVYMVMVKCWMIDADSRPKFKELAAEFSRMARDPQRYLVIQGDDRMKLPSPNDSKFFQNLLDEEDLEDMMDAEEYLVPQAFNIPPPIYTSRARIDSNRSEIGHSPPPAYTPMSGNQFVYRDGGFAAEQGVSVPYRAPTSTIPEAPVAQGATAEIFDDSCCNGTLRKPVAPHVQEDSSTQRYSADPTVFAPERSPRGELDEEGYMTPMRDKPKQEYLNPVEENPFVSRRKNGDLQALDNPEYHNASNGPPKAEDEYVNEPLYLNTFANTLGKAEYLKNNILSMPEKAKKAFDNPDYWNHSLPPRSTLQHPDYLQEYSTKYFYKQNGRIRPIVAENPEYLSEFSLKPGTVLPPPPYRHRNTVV
Chain of Fibroblast growth factor receptor 3 (Homo sapiens) (P22607 23-806 limits assumed): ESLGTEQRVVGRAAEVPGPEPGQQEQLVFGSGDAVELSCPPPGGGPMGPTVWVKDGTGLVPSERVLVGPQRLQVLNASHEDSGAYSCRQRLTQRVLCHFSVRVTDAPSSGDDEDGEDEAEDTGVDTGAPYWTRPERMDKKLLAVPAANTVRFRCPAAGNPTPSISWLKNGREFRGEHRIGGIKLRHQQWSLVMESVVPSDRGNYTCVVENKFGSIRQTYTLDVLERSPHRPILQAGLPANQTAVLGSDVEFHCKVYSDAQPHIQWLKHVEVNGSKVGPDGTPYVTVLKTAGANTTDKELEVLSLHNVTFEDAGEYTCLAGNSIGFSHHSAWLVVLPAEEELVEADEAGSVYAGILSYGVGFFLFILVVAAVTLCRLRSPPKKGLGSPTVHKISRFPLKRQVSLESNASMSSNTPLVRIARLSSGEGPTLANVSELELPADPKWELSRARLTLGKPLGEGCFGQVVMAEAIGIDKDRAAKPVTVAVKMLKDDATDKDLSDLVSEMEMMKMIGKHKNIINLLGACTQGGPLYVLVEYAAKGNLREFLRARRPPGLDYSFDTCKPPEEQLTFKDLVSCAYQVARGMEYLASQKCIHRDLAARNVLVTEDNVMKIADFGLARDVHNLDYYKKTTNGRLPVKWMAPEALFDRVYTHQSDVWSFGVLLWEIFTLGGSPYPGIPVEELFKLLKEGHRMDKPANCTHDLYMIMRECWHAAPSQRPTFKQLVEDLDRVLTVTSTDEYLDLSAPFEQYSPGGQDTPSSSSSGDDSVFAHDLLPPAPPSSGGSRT
Chain of Fibroblast growth factor receptor 2 (Homo sapiens) (P21802 22-821 limits assumed): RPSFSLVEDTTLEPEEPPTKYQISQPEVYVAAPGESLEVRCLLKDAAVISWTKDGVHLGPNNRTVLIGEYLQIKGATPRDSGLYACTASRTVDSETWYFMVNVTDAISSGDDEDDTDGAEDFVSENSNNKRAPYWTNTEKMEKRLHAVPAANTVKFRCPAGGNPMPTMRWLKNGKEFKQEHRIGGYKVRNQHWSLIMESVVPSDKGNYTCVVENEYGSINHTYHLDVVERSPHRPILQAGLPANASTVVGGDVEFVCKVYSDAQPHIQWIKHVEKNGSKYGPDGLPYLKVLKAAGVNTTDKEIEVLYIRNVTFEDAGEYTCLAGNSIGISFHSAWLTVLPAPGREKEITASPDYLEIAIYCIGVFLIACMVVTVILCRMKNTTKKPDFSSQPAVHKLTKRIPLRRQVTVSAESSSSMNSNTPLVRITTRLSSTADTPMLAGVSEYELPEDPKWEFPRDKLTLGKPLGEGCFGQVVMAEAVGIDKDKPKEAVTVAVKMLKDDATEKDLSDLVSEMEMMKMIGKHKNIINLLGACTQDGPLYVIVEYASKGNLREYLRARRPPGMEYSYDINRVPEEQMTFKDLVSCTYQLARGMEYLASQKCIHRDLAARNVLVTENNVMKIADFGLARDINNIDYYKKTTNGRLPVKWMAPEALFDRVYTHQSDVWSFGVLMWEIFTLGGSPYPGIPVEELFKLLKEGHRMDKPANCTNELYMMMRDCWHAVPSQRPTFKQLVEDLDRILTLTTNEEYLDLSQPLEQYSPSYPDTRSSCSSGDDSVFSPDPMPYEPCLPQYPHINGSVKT
Chain of Fibroblast growth factor receptor 1 (Homo sapiens) (P11362 22-822 limits assumed): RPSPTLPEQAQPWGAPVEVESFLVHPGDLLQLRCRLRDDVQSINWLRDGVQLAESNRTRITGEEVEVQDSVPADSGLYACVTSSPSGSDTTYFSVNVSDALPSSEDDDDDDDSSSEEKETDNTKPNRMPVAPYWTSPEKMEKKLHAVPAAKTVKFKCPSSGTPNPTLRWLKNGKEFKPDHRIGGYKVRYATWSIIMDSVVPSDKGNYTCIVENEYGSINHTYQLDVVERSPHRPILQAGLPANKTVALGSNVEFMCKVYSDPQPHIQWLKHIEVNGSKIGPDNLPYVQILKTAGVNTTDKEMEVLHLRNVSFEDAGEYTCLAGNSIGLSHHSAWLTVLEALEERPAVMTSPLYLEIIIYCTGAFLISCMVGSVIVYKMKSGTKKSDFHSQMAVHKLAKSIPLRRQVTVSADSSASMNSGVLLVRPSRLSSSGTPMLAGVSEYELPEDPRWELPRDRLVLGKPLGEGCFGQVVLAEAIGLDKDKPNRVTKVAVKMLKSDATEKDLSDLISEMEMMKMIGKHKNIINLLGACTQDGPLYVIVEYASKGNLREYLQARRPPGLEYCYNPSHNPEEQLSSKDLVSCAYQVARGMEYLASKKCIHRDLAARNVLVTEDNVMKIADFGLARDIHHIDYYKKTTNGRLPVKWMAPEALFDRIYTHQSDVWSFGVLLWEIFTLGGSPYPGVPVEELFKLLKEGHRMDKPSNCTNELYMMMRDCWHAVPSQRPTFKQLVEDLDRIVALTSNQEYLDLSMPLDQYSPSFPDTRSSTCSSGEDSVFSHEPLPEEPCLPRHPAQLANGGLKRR
Chain of Tyrosine-protein kinase Fer (Homo sapiens) (P16591 whole entry, looked up): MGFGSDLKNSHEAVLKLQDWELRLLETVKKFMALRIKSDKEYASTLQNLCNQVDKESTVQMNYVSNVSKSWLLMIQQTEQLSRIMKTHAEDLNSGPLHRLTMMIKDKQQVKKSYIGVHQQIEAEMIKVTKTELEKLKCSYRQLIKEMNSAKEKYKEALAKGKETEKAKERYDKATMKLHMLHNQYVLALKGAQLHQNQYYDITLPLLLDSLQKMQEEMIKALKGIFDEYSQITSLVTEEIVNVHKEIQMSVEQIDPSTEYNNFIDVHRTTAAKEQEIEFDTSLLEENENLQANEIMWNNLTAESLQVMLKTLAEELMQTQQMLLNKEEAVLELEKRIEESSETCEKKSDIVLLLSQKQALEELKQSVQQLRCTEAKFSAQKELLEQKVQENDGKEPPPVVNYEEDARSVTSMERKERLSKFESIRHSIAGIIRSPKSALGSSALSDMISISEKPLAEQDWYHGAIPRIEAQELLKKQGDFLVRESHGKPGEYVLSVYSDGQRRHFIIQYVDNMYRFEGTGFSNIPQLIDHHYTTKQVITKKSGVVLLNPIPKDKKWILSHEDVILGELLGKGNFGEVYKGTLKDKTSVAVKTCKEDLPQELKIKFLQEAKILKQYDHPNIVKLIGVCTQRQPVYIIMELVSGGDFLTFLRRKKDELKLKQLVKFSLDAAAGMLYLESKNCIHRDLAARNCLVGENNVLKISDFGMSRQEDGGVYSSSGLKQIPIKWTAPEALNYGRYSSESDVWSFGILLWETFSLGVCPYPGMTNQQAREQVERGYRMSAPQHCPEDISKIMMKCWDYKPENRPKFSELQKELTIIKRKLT

SMILES	residual activity [1] [%]	residual activity [2] [%]	residual activity [3] [%]	residual activity [4] [%]	residual activity [5] [%]	residual activity [6] [%]	residual activity [7] [%]	residual activity [8] [%]	residual activity [9]	residual activity [10] [%]	residual activity [11] [%]	residual activity [12] [%]	residual activity [13] [%]	residual activity [14] [%]	residual activity [15] [%]	residual activity [16] [%]	residual activity [17] [%]	residual activity [18] [%]	residual activity [19] [%]	residual activity [20] [%]
Cc1cncc2cccc(S(=O)(=O)N3CCCN(C(=O)CN)C[C@H]3C)c12	31	128	89	76	20	93														
N#C/C(=C(\N)Sc1ccc(N)cc1)c1ccccc1C(F)(F)F	95	109	96	112	83	93	108	110	105% (inactive)	93	92	104	99	95	100	102	86	90	88	
CO[C@@H]1[C@H](N(C)C(=O)c2ccccc2)C[C@H]2O[C@]1(C)n1c3ccccc3c3c4c(c5c6ccccc6n2c5c31)C(=O)NC4		130	67	5	-4	19	111	222	119% (inactive)	107	372		90	37	21	34	71	41	26	7
c1ccc(-c2n[nH]cc2-c2ccnc3ccccc23)nc1	105	137	98	80	72				102% (inactive)	109	105	98			101					97
COc1cc2ncc(-c3ccccc3)nc2cc1OC		90	88						132% (inactive)	125	123	85	139	95	100					93
CN(C)CCCn1cc(C2=C(c3c[nH]c4ccccc34)C(=O)NC2=O)c2ccccc21	59	110	113	50	3	29	119	113	108% (inactive)	124	118	86	133	37	88		121	70	113	33
c1ccc(-c2n[nH]c3c2oc2ccccc23)cc1	90	100	90	90	36	59			93% (inactive)	100	116		122	76		98				52
N#CCCc1ccc2c(c1)-c1[nH]c3ccc([N+](=O)[O-])cc3c1CC(=O)N2	74			47	17			67			77	76	50	22						48
CC(C)n1cnc2/c(=N/c3cccc(Cl)c3)nc(NCCO)[nH]c21	20		94	87	19	59	102	35	108% (inactive)	67	22	107	46	11	101	106	114	110		37
